Most compounds without a hit are left out; they make up all but 7.4% or so of the library.
FLuc modulator – qHTS profiling assay for firefly luciferase inhibitor/activator using purifed enzyme and Km concentrations of substrates (counterscreen for miR-21 project); Luciferin 4-monooxygenase (Photinus pyralis), P08659; purified FLuc, Km substrates, luminescence inhibition; Potency, µM (highest dose often 57.5 µM), most hits filed as inhibitors; hit rate 6.9% among 360,000; AID 588342, 2011; note: nearly all actives have a fitted effect of over 55% in size
Target sequence (P08659 whole entry, looked up): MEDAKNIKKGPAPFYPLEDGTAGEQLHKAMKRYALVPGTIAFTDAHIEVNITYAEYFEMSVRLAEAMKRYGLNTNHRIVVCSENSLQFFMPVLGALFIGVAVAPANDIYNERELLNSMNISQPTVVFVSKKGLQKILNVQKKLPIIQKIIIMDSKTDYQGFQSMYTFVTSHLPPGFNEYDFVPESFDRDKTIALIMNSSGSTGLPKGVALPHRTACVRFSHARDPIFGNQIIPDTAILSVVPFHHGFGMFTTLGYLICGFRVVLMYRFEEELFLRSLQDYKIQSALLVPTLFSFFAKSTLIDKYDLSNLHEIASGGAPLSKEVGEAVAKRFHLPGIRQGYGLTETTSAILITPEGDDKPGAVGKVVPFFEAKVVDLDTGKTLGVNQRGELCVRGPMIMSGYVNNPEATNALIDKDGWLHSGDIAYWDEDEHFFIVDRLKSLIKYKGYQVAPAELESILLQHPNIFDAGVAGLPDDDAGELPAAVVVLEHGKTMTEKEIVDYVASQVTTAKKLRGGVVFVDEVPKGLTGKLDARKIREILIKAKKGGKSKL
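Biochemical qHTS of compounds, final roughly 60 µM downward over six points, against 10 nM purified firefly luciferase using Km concentrations of substrates (10 uM D-luciferin, 10 uM ATP) in Tris acetate pH 7.5 buffer; luminescence output.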
SMN2 splice up – qHTS Assay for Enhancers of SMN2 Splice Variant Expression; Potency, µM (series often up to 46.1 µM), usual class: activators; HEK293 SMN2-luciferase splicing reporter, luminescence, 30-36 h; hit rate 2.8% among 210,000; AID 1458, 2008; note: nearly all actives have a fitted effect of over 55% in size
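HEK293 cells carry an SMN2 […]–luciferase reporter in which exon 7 inclusion puts luciferase in frame. Cells were plated 10-12 h before compound addition, then incubated 30-36 h at 37C. ONE-Glo luminescence was read; sodium butyrate at 4.5 mM final served as control.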
ELG1 genotox – qHTS screen for small molecules that induce genotoxicity in human embryonic kidney (HEK293T) cells expressing luciferase-tagged ELG1 | AID 504466, 2011 | hit rate 1.3% among 330,000 | Potency, µM (highest dose often 46 µM), actives largely listed as activators | HEK293T ELG1-luciferase reporter, luminescence, 16 h; note: nearly all actives have a fitted effect of over 60% in size
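DMSO vehicle served as control against compound-treated ELG1-luciferase HEK293T cells; exposure lasted 16 hr at 37 °C and 5% CO2, followed by ONE-Glo luminescence detection after 30 min.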
Rab9 prom act – qHTS Assay for Rab9 Promoter Activators; Huh7 Rab9 promoter-luciferase reporter, luminescence, 24 h; Potency, µM (top dose mostly 9.22 µM), most hits filed as activators; hit rate 2.8% among 320,000; AID 485297, 2010; note: nearly all actives have a fitted effect of over 60% in size
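Measured in stably transfected Huh7 cells bearing a Rab9 promoter–luciferase construct: 24 h compound treatment at 37 °C, followed by luminescence detection.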
NPC1 promoter act – qHTS Assay for NPC1 Promoter Activators; Huh7 NPC1 promoter luciferase reporter, 24 h; Potency, µM (doses to about 9.22 µM), most hits filed as activators; hit rate 2.4% among 320,000; note: nearly all actives have a fitted effect of over 60% in size
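Cells: Huh7 expressing luciferase under the NPC1 promoter, 1500/well. Seeded 2 h, compound added, incubated 24 h at 37 °C. Luciferase reagent, 10 min ambient, then luminescence.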
KinaseGlo FLuc – Counterscreen for Luciferase (Kinase-Glo TM) Inhibition | hit rate 0.28% among 200,000 | Luciferin 4-monooxygenase (Photuris pensylvanica), Q27757 | Kinase-Glo luciferase, ATP luminescence, 8 min | Potency, µM (highest dose often 38.3 µM), actives largely listed as inhibitors; note: nearly all actives have a fitted effect of over 60% in size
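Inhibition of Kinase-Glo luciferase light generation was assessed at 10 uM ATP in pH 7.2 imidazole buffer, with luminescence measured after eight minutes at ambient temperature.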
Each line names hits and unclear results; the compound was inactive in the other large screens. Calls come from the whole dose curve; as a rule, active = well fitted curve in the direction sought with a large enough effect; inconclusive = small, poorly fitted or top-dose-only effect, or another doubt; inactive = no such curve, though single readings can be large; an effect the other way counts as inactive or inconclusive.

N#C/C(=C\c1ccncc1)c1nc2ccccc2o1	none (no result: SMN2 splice up, KinaseGlo FLuc)
COc1cc(C)c(C)cc1S(=O)(=O)Nc1cccc(-c2ccc(N3CCOCC3)nn2)c1	FLuc modulator 27µM (no result: SMN2 splice up, ELG1 genotox, Rab9 prom act, NPC1 promoter act, KinaseGlo FLuc)
Cc1cccc(OCCN2C(=O)C(=O)c3cc(C)ccc32)c1	FLuc modulator 12µM, ELG1 genotox inconclusive
COc1ccc(Nc2nccc(-c3cccc(N)c3)n2)cc1	FLuc modulator 2.7µM, Rab9 prom act inconclusive, NPC1 promoter act 1.8µM (no result: SMN2 splice up, KinaseGlo FLuc)
O=C(Nc1ccc(NC(=O)c2ccco2)cc1)c1ccco1	none (no result: SMN2 splice up, KinaseGlo FLuc)
COc1ccc(C(=O)NC(=S)N2CCOCC2)cc1[N+](=O)[O-]	none (no result: SMN2 splice up, KinaseGlo FLuc)
COc1ccccc1CNC(=O)CSc1ncc(S(=O)(=O)c2ccc(C)c(Cl)c2)c(=O)[nH]1	FLuc modulator 13.5µM (no result: SMN2 splice up, ELG1 genotox, Rab9 prom act, NPC1 promoter act, KinaseGlo FLuc)
CC(C)c1ccc(NC(=O)C2=CC=CN3CCS(=O)(=O)N=C23)cc1	FLuc modulator inconclusive, ELG1 genotox inconclusive (no result: SMN2 splice up, KinaseGlo FLuc)
COc1cccc(NC(=O)Nc2nc(-c3ccc(OC)c(OC)c3)cs2)c1	FLuc modulator inconclusive (no result: SMN2 splice up, KinaseGlo FLuc)
CCc1cc(C(=O)NC2CCCN(Cc3ccccc3F)C2)n(C)n1 (stereo not drawn)	none (no result: SMN2 splice up, KinaseGlo FLuc)
CCOC(=O)c1c(C)oc2cc(Cl)c(O)c(CN(C)C)c12	FLuc modulator 15µM, ELG1 genotox inconclusive (no result: SMN2 splice up, KinaseGlo FLuc)
COc1cccc(N2CCN(C(=O)CNC(=O)c3sc4ccccc4c3Cl)CC2)c1	FLuc modulator inconclusive (no result: SMN2 splice up, KinaseGlo FLuc)
O=C(CSc1ccc(-c2ccc(Br)cc2)nn1)N1CCOCC1	FLuc modulator 15µM
COc1cc(/C=N/O)ccc1OCc1ccc(Cl)cc1	FLuc modulator 1.3µM, SMN2 splice up 6.3µM, ELG1 genotox 2.1µM, Rab9 prom act 0.4µM, NPC1 promoter act 0.63µM
O=C(Nc1nc2ccccc2s1)c1ccc(N2CCCCC2)c([N+](=O)[O-])c1	FLuc modulator 9.5µM, Rab9 prom act 2µM, NPC1 promoter act inconclusive
N#C/C(=C\c1ccc(Br)cc1)c1nc(-c2cc3cc(Br)ccc3oc2=O)cs1	none (no result: ELG1 genotox, Rab9 prom act, NPC1 promoter act, KinaseGlo FLuc)
CNC(=O)/C(C#N)=C/c1cccc(Oc2ccccc2)c1	FLuc modulator 8.5µM, ELG1 genotox inconclusive (no result: SMN2 splice up, KinaseGlo FLuc)
COc1cccc(C2=Nc3cccc4cccc(c34)N2)c1	FLuc modulator 12µM, NPC1 promoter act inconclusive
CCn1c(Cn2nnc(-c3ccccc3)n2)nnc1SCC(=O)Nc1ccc(C(C)=O)cc1	FLuc modulator 19µM, NPC1 promoter act inconclusive
COCCNc1ncnc2c1cnn2-c1ccc(Cl)cc1	FLuc modulator 7.57µM, Rab9 prom act 1.78µM, NPC1 promoter act 1.78µM (no result: SMN2 splice up, ELG1 genotox, KinaseGlo FLuc)
COc1ccc(-c2cn3cc(C)ccc3n2)cc1OC	FLuc modulator 0.849µM, SMN2 splice up 3.98µM, ELG1 genotox 1.03µM, Rab9 prom act 0.631µM, NPC1 promoter act 1µM, KinaseGlo FLuc inconclusive
CCN(CC)c1ccc(/C=C2/C(=O)c3ccc(C(=O)O)cc3C2=O)cc1	FLuc modulator 0.48µM, ELG1 genotox inconclusive
O=c1oc(CCCO)cc2ccc(C#Cc3cccnc3)cc12	none (no result: FLuc modulator, SMN2 splice up, Rab9 prom act, NPC1 promoter act, KinaseGlo FLuc)
Cc1ccc(NC(=O)Cn2cnc3c(=O)n(C)c(=O)n(C)c32)c(C)c1	none
CCCCOc1ccc(C(=O)N=c2sccn2C)cc1OC	FLuc modulator 12µM, ELG1 genotox inconclusive, Rab9 prom act 2.8µM, NPC1 promoter act 3.5µM (no result: SMN2 splice up, KinaseGlo FLuc)
O=c1sc2ccccc2n1CCOc1ccccc1	FLuc modulator 13.5µM, SMN2 splice up inconclusive, ELG1 genotox 20.6µM, Rab9 prom act inconclusive, NPC1 promoter act inconclusive
Cc1[nH]n(-c2ccccc2)c(=O)c1/C=N\NC(=O)C1COc2ccccc2O1 (stereo not drawn)	FLuc modulator 1.9µM, ELG1 genotox inconclusive, Rab9 prom act inconclusive, NPC1 promoter act inconclusive
O=C(CNCc1ccc(Cl)cc1)Nc1ccc2c(c1)OCCO2	none
O=C1NC(=S)N/C1=C/c1ccc2ccccc2c1	none (no result: SMN2 splice up, KinaseGlo FLuc)
Cc1ccc[n+](CC(=O)Nc2c(Cl)cc(Cl)cc2Cl)c1	FLuc modulator 19µM (no result: SMN2 splice up)
Cc1cc(C)nc(Nc2n[nH]c(C)n2)n1	none (no result: SMN2 splice up)
Cc1ccc2cc(-c3noc(C(C)(C)C)n3)c(=O)[nH]c2c1	none
CCC1(C)N=C(N)Nc2nc3cc(C)c(C)cc3n21 (stereo not drawn)	none (no result: SMN2 splice up, KinaseGlo FLuc)
O=C(COC(=O)c1ccc(Cl)s1)c1cc2ccccc2o1	FLuc modulator 24µM
CCc1ccc(-c2nc(CSCC(=O)N3CCN(c4ccc(F)cc4)CC3)c(C)o2)cc1	none (no result: ELG1 genotox, Rab9 prom act, NPC1 promoter act, KinaseGlo FLuc)
Cc1nc(Nc2nc3ccccc3o2)nc2c1CCC2	FLuc modulator 1.69µM, SMN2 splice up 2µM, ELG1 genotox inconclusive, Rab9 prom act inconclusive, NPC1 promoter act inconclusive, KinaseGlo FLuc inconclusive
CC(C)(CNS(=O)(=O)c1cccs1)N1CCOCC1	none (no result: FLuc modulator, SMN2 splice up, Rab9 prom act, NPC1 promoter act, KinaseGlo FLuc)
COc1ccccc1NC(=O)Cn1c(=O)n(Cc2cccs2)c(=O)c2cccnc21	none (no result: ELG1 genotox, Rab9 prom act, NPC1 promoter act, KinaseGlo FLuc)
CC(C)(C)c1ccc(/C=C/C(=O)Nc2cccnc2)cc1	FLuc modulator 2.69µM, ELG1 genotox 2.31µM, Rab9 prom act 1.12µM, NPC1 promoter act 2µM (no result: SMN2 splice up, KinaseGlo FLuc)
Cc1ccc(Cl)cc1N1CCN(C(=O)Cn2nc(C)n3c(cc4sccc43)c2=O)CC1	none (no result: ELG1 genotox, Rab9 prom act, NPC1 promoter act, KinaseGlo FLuc)

Screening data: PubChem, National Center for Advancing Translational Sciences (NCATS)
